The list is not random: actives were taken first. Their share in the collection is about 12%.
BAZ2B inh – qHTS Assay for Inhibitors of BAZ2B | Bromodomain adjacent to zinc finger domain protein 2B (Homo sapiens), Q9UIF8 | AID 504333, 2011 | AlphaScreen BAZ2B-H3K14Ac peptide displacement | actives 4.4% (n = 360,000) | Potency, µM (series often up to 114 µM), for inactives: top-dose activity change, negative = inhibition, actives largely listed as inhibitors; note: potency is the fitted concentration of half-maximal effect; % is set by controls: 0 for no effect and ±100 for the full control effect; nearly all actives have a fitted effect of over 60% in size
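Inhibition is scored as reduced AlphaScreen emission. The BAZ2B/b-H3(5-23)K14Ac complex (50 nM each) in PBS pH 7.4, 0.01% Tween-20 meets compound (up to 110 uM) for 30 min at RT before bead addition.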
G9a inh – qHTS Assay for Inhibitors of Histone Lysine Methyltransferase G9a; Histone-lysine N-methyltransferase EHMT2 (Homo sapiens), Q96KQ7; G9a H3K9 monomethylation, AlphaScreen, 2 h; Potency, µM (series often up to 102 µM), inactives show top-dose activity, negative = inhibition, usual class: inhibitors; actives 8.8% (n = 350,000); note: potency is the fitted concentration of half-maximal effect; % is set by controls: 0 for no effect and ±100 for the full control effect; nearly all actives have a fitted effect of over 75% in size
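Methyltransferase reactions run at room temperature for 2 h (20 nM enzyme, 500 nM biotin-H3K9 peptide, 20 uM SAM) after a 15 min compound preincubation; product detected by AlphaScreen beads and anti-H3K9me1 antibody.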
PLK1 PBD inh – qHTS for Inhibitors of PLK1-PDB (polo-like kinase 1 - polo-box domain): Primary Screen. AID 720504, 2013. Serine/threonine-protein kinase PLK1 (Homo sapiens), P53350. actives 2.8% (n = 360,000). Plk1 PBD binding of FITC phosphopeptide, fluorescence polarization. Potency, µM, for inactives: max response, negative = inhibition, usual class: inhibitors; note: potency is the fitted concentration of half-maximal effect; series mostly up to about 57 µM; % is set by controls: 0 for no effect and ±100 for the full control effect; nearly all actives have a fitted effect of over 65% in size
HP1b binding inh – HTS for Inhibitors of HP1-beta Chromodomain Interactions with Methylated Histone Tails; Chromobox protein homolog 1 (Homo sapiens), P83916; AlphaScreen HP1-beta / biotin-H3K9me3 peptide binding; Potency, µM (highest dose often 114 µM), for inactives: at the top dose activity change, negative = inhibition, actives largely listed as inhibitors; actives 0.56% (n = 390,000); AID 540317, 2011; note: potency is the fitted concentration of half-maximal effect; nearly all actives have a fitted effect of over 70% in size
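Compound inhibition of the preformed complex between 50 nM HP1-beta and 50 nM biotinylated H3K9me3 peptide was read by AlphaScreen. Buffer was PBS pH 7.4 with 0.01% Tween-20. Incubations ran 30 min at room temperature, with 10 ug/mL donor/acceptor beads.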
JMJD2A Tudor inh – qHTS Assay for Inhibitors of JMJD2A-Tudor Domain; Lysine-specific demethylase 4A (Homo sapiens), O75164; AlphaScreen JMJD2A-Tudor / H3K4me3 peptide binding; Potency, µM (titrated, usually from 114 µM), for the others: top-dose activity change, negative = inhibition, usual class: inhibitors; actives 4.4% (n = 390,000); note: potency is the fitted concentration of half-maximal effect; % is set by controls: 0 for no effect and ±100 for the full control effect; nearly all actives have a fitted effect of over 50% in size
PI5P4Ka inh – qHTS for Inhibitors of phosphatidylinositol 5-phosphate 4-kinase (PI5P4K); Phosphatidylinositol 5-phosphate 4-kinase type-2 alpha (Homo sapiens), P48426; max response, %; PI5P4Kalpha enzyme, ADP-Glo luminescence, 60 min; active compounds read low; AID 652105, 2013; actives 1.2% (n = 330,000); active = max response of -50% or lower; inconclusive = between -30% and -50%; inactive = -30% or higher; note: value at the top dose of about 77 µM; % is set by controls: 0 for no effect and ±100 for the full control effect
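ADP-Glo luminescence end-point after a 60 min room-temperature kinase reaction. PI5P4Kalpha and substrate in HEPES pH 7.4 buffer with EGTA, 0.1% CHAPS and 5% DMSO; ATP at 5 microM final.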
Active calls of the source: *; ? = inconclusive; . = no result shown; [ ] = dose if it differs, or a comment. Unless noted, calls come from the whole dose curve; as a rule, active = well fitted curve in the direction sought with a large enough effect; inconclusive = small, poorly fitted or top-dose-only effect, or another doubt; inactive = no such curve, though single readings can be large; an effect the other way counts as inactive or inconclusive.

SMILES	BAZ2B inh	G9a inh	PLK1 PBD inh	HP1b binding inh	JMJD2A Tudor inh	PI5P4Ka inh
COc1ccccc1-c1nc(SCc2ccccn2)n[nH]1	10%	50µM*	-17%	17%	-14%	-6
NCCCN(Cc1ccc(Cl)c(Cl)c1)c1ccc(Br)cn1	.	.	.	0%	-23%	.
O=C(Nc1ccc(OC(F)(F)F)cc1)C1CCCN(C(=O)c2ccc(Cl)cc2)C1 (configuration not stated)	3%	11%[12.7 µM]	-1%	39%	-11%	15
COc1ccccc1C(=O)Nc1ccccc1SCc1cc(=O)c2ccccc2[nH]1	3%	-21%[59 µM]	.	33%[57 µM]	-3%	.
Cc1nc(SCC(=O)O)c2oc3ccccc3c2n1	5%	56µM*	-11%	22%	-23%	-2
C=CCN(CC=C)S(=O)(=O)c1ccc(F)cc1	?	19%[59 µM]	-2%	27%	13%	.
CC(C)(C)c1cc(C(=O)N/N=C/c2ccccn2)n[nH]1	9%	.	0%	57%	-17%	0
COc1ccc(-n2cc(CNCC3CCOCC3)c(-c3cccc(F)c3)n2)cc1	-9%	-3%	3%	61%	-5%	-2
O=C(NCCc1ccccc1)C1CCN(Cc2ccccc2F)CC1	56µM*	7.9µM*	-11%	25µM*	2.5µM*	6
CSc1nc(=S)n(-c2cc(C)ccc2C)c(C)c1C(C)=O	?	-4%[0.501 µM]	-14%	26%	-11%	1
O=C(NCc1ccncc1)c1ccc(Oc2ccccc2)cc1	-14%	15%	11µM*	1%	13µM*	?
Cc1ccc(-c2ccc(CCC(=O)O)n2NC(N)=S)cc1	-11%	?	-13%	19%	?	-3
COc1cc2c(cc1NC(=S)Nc1cccc3ccccc13)oc1ccccc12	79µM*	?	-14%	?	?	-5
O=C(CNC(=O)OCc1ccccc1)OC(c1ccccc1)c1ccccc1	.	.	-9%	42%[57 µM]	22%	8
CC1(C)Cc2c(sc3ncnc(N)c23)CO1	-5%	-7%[59 µM]	-6%	13%	-8%	-10
C/C(=N\NC(N)=S)C1(C)CC2(CC(C)(C)OC2=O)C(=O)O1 (configuration not stated)	3%	11%	-2%	10%	-7%	-2
COC(=O)c1c(NC(=S)NNC(=O)c2ccc(Cl)s2)sc(C(=O)N(C)C)c1C	-17%	28µM*	-14%	-6%	-19%	?
N#Cc1c(-c2ccccc2)[nH]c(=O)[nH]c1=O	6%	-8%	-5%	29%	-7%	-92*
O=C(Cc1ccccn1)Nc1ccccc1	?	40µM*	-4%	52%	-27%	0
CCC(C)Nc1c([N+](=O)[O-])cc(C)cc1[N+](=O)[O-] (configuration not stated)	32µM*	40µM*	0%	?	20µM*	-8
C=CCSc1nnc(-c2cnn(-c3ccccc3)c2-n2cccc2)n1C	3%	-3%[12.7 µM]	-5%	31%	-14%	2
Nc1cccc2nsnc12	-5%	11µM*	?	-7%	-15%	-14
